According to the supplement of paper PMC11732987, “Enantioselective OTUD7B fragment discovery through chemoproteomics screening and high-throughput optimisation” (Communications Chemistry, 2025):

Legend:
Assay in all cases: log2 ratio of Biotin-Ahx-Ub-VS probe labelling (fragment/DMSO); higher = less target engagement (more negative = stronger competition), active = hit call of the paper (q ≤ 0.05, log2 ratio ≤ -1)
Details in all cases: compound concentration: 200 uM; treatment time: 3 h
USP19 = biological target: T1, USP19 (UniProt O94966)
T1 sequence (whole entry): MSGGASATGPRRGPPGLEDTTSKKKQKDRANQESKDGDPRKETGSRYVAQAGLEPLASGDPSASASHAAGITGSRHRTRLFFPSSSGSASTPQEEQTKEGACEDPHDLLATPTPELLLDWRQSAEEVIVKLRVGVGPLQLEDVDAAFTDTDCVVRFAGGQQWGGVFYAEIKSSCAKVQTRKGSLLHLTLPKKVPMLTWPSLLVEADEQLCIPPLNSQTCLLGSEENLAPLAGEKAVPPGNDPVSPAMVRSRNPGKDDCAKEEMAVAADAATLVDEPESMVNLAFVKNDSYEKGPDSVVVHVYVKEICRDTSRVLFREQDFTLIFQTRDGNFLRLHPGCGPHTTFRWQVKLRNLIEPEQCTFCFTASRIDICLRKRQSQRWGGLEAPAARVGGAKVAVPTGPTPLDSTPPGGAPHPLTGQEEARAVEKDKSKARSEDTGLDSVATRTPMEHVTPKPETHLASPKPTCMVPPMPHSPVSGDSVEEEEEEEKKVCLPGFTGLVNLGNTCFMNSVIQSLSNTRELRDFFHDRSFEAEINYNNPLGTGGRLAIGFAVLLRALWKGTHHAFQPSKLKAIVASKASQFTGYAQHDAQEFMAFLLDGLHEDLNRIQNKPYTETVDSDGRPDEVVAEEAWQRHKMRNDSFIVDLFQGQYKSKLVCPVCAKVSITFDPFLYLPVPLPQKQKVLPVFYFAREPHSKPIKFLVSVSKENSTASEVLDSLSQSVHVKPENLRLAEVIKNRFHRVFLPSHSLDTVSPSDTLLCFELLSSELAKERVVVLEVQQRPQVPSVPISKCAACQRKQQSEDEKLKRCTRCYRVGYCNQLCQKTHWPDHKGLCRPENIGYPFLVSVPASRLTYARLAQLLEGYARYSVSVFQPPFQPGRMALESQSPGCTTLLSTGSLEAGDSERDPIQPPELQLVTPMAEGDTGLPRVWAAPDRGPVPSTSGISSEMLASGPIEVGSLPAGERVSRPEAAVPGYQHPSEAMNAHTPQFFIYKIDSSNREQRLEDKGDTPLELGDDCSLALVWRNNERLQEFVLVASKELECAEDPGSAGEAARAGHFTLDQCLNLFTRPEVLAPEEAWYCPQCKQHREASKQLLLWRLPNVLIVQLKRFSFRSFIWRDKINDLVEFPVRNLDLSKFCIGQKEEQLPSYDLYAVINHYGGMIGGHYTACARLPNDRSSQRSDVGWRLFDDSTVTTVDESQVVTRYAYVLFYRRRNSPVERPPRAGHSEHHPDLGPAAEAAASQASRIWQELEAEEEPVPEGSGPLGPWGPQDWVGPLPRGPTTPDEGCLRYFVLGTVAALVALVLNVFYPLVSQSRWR
Summary of the method: (§1)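 Labelled DUBs were enriched with NeutrAvidin, digested with LysC and trypsin, and run by diaPASEF LC-MS/MS. The labelling used Biotin-Ahx-Ub-VS at 0.5 µM final for 1 h on HEK293T lysate (495 µg per sample) previously treated in triplicate with fragment at 200 µM or vehicle for 3 h. Values are average log2 fragment/vehicle ratios by unpaired t-test on global-median-normalised Spectronaut quantities of proteins with ≥2 unique peptides.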

USP22 = biological target: T2, USP22 (UniProt Q9UPT9)
T2 sequence (whole entry): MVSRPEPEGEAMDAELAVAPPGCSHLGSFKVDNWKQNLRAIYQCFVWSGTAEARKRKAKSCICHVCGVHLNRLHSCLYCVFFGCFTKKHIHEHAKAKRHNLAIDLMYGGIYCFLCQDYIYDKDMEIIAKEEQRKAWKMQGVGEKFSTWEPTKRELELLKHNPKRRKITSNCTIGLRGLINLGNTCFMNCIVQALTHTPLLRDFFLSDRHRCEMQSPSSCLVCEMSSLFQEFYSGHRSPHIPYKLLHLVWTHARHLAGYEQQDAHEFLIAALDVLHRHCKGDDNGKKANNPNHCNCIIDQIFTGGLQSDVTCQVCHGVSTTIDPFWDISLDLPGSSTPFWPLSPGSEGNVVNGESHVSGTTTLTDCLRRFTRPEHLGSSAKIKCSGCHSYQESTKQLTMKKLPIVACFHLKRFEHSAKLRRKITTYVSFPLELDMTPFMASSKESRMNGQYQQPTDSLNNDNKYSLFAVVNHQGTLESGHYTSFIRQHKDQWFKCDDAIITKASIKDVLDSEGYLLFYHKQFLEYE
Summary of the method: as §1

USP24 = USP24 (UniProt Q9UPU5)
Chain of USP24 (Q9UPU5 whole entry): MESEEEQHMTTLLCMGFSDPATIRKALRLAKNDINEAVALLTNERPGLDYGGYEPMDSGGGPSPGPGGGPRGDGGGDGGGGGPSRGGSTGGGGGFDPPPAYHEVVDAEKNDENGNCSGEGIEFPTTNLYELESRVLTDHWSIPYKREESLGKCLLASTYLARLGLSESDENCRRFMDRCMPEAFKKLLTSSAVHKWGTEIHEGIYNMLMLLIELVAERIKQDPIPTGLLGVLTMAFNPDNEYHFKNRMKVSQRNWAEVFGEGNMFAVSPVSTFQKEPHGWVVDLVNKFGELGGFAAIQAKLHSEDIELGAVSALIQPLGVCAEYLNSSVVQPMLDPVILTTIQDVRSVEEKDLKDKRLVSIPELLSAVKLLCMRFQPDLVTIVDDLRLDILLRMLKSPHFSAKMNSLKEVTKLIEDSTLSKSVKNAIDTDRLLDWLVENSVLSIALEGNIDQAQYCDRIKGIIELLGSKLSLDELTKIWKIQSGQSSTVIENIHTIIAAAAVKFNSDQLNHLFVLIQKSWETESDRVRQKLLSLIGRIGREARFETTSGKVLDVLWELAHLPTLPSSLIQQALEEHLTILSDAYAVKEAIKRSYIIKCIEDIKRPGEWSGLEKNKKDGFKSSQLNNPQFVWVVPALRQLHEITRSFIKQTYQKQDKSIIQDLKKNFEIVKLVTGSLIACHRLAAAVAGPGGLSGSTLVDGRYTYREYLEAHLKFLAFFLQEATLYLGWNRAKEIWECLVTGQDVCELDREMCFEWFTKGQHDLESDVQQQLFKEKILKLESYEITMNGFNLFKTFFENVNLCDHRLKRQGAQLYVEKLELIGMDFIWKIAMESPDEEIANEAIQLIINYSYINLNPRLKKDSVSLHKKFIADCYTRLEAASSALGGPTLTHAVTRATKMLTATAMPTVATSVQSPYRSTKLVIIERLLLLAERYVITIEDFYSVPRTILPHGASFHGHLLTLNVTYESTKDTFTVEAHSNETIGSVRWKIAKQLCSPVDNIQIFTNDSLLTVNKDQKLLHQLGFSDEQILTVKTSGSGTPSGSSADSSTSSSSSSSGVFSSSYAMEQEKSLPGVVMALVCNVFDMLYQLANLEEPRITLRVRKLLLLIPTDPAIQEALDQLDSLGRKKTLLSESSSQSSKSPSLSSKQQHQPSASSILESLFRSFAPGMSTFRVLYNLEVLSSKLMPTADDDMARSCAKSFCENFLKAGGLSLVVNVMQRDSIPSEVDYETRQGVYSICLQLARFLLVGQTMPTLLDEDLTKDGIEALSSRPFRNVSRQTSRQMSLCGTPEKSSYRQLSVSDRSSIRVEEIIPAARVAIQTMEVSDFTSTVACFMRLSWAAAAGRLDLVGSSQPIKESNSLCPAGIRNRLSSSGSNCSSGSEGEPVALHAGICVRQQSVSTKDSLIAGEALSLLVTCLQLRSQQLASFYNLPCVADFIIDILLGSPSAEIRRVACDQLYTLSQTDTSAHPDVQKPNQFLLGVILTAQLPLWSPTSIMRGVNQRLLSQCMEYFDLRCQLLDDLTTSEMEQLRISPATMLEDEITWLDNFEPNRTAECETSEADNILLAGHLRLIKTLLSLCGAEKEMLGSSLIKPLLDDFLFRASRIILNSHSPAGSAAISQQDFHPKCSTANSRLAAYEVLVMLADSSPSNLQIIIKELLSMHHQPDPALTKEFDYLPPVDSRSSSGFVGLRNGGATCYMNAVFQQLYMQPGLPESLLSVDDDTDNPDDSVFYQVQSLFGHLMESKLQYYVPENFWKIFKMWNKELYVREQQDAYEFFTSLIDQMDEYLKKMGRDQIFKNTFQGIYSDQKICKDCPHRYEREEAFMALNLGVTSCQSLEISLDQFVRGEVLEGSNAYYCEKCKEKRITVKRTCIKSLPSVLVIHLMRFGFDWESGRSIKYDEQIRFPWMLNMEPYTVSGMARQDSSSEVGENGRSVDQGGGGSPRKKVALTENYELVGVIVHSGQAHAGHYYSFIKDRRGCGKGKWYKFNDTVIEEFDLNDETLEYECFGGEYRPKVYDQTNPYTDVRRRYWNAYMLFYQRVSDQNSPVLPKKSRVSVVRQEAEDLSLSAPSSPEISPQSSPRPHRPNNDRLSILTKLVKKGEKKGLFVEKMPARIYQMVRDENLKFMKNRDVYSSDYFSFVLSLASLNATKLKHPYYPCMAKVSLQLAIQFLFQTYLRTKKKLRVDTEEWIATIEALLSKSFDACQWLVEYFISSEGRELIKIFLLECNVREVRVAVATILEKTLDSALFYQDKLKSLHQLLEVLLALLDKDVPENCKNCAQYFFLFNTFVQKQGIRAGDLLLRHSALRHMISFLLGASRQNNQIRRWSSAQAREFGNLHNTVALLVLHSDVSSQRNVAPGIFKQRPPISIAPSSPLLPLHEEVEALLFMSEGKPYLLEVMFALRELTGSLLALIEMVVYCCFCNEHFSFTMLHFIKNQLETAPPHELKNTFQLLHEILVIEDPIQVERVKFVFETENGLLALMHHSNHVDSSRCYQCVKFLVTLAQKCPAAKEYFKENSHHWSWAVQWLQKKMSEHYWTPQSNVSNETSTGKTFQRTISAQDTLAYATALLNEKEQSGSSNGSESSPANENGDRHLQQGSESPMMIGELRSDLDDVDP
Summary of the method: as §1

USP25 = biological target: T3, USP25 (UniProt Q9UHP3)
T3 sequence (whole entry): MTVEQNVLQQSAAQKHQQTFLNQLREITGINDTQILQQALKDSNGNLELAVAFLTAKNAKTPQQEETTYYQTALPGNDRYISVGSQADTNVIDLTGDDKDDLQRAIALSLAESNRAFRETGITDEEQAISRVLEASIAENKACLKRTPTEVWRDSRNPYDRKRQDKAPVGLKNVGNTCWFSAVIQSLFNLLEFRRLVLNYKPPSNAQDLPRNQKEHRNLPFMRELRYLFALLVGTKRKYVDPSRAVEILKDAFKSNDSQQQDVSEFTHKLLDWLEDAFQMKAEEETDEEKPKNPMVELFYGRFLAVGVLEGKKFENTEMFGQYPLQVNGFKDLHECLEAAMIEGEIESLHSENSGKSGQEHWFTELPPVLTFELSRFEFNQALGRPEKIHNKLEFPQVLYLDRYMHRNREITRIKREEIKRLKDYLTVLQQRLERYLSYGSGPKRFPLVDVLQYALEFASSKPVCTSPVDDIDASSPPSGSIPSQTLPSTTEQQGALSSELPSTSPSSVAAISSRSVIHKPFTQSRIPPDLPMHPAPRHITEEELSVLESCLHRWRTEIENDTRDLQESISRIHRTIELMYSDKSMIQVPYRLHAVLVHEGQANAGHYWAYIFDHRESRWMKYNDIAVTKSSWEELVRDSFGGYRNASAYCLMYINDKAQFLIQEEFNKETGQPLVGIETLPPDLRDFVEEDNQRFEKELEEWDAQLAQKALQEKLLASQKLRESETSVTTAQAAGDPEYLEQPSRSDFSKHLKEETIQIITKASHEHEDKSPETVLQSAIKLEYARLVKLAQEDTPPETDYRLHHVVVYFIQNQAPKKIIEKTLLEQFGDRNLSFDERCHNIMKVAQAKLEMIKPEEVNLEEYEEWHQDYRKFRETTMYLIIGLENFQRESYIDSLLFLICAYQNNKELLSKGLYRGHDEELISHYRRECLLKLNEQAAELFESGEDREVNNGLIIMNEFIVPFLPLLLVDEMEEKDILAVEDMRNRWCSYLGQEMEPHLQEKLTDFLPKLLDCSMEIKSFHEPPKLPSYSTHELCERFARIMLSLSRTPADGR
Summary of the method: as §1

USP28 = biological target: T4, USP28 (UniProt Q96RU2)
T4 sequence (whole entry): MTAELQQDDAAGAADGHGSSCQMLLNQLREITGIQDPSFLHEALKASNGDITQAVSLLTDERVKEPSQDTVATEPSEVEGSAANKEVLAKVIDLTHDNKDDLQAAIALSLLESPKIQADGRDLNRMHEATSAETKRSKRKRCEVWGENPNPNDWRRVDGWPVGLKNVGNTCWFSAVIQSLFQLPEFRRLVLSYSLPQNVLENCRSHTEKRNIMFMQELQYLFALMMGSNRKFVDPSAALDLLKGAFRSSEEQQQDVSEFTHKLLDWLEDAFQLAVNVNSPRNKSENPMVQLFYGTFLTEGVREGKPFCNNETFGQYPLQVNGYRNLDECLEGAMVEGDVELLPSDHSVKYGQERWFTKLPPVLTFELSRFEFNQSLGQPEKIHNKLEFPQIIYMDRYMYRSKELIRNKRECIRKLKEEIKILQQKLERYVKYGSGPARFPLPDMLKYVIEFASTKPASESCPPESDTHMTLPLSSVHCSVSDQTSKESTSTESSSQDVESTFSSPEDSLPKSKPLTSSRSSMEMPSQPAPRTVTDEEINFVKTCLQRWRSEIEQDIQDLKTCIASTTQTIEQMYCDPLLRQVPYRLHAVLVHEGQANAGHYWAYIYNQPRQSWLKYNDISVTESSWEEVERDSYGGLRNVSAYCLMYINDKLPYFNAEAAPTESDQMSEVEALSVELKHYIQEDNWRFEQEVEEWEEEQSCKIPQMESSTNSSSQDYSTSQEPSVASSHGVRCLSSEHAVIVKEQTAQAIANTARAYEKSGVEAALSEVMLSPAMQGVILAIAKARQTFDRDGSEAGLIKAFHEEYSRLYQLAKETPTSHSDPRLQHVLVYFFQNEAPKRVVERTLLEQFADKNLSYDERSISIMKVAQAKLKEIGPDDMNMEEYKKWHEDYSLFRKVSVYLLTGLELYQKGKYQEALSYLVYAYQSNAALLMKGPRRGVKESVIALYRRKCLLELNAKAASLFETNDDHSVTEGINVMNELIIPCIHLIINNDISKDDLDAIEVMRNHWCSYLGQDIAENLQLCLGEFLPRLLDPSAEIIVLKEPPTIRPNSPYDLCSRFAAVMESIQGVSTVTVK
Summary of the method: as §1

Measured: log2 ratio of Biotin-Ahx-Ub-VS probe labelling

Cc1ccc2nnc(CNC(=O)CCl)n2c1
inactive: USP19 -0.0329 | USP22 -0.259 | USP24 0.0887 | USP25 0.182 | USP28 -0.241
